These results are taken from the supplement of paper PMC11001985.

Unmarked numbers belong to inactive results.

UniProt O43707, sequence (O43707 whole entry): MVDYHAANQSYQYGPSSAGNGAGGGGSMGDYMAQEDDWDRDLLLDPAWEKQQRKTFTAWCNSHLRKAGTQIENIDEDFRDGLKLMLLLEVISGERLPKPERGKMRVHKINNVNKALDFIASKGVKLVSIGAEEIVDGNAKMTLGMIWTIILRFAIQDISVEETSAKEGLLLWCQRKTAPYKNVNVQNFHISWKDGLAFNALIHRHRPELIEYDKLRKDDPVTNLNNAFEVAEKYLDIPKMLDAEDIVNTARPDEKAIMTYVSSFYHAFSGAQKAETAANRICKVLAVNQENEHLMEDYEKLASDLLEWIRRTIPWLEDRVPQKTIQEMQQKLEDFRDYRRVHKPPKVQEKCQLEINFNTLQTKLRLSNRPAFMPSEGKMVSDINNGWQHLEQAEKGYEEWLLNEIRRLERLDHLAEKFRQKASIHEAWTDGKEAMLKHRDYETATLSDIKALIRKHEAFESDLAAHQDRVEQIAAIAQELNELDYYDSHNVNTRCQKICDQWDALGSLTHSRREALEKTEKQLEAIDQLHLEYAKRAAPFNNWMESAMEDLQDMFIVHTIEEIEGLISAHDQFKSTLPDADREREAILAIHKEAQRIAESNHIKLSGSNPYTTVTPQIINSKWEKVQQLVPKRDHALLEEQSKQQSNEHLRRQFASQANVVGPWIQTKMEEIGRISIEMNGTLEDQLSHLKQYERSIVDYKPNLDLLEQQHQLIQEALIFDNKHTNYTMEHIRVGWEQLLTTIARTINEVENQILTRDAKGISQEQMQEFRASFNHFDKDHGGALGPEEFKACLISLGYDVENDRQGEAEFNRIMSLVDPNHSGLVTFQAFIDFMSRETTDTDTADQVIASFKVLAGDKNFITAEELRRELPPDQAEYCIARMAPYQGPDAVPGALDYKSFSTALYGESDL
UniProt Q8WUM4, sequence (Q8WUM4 whole entry): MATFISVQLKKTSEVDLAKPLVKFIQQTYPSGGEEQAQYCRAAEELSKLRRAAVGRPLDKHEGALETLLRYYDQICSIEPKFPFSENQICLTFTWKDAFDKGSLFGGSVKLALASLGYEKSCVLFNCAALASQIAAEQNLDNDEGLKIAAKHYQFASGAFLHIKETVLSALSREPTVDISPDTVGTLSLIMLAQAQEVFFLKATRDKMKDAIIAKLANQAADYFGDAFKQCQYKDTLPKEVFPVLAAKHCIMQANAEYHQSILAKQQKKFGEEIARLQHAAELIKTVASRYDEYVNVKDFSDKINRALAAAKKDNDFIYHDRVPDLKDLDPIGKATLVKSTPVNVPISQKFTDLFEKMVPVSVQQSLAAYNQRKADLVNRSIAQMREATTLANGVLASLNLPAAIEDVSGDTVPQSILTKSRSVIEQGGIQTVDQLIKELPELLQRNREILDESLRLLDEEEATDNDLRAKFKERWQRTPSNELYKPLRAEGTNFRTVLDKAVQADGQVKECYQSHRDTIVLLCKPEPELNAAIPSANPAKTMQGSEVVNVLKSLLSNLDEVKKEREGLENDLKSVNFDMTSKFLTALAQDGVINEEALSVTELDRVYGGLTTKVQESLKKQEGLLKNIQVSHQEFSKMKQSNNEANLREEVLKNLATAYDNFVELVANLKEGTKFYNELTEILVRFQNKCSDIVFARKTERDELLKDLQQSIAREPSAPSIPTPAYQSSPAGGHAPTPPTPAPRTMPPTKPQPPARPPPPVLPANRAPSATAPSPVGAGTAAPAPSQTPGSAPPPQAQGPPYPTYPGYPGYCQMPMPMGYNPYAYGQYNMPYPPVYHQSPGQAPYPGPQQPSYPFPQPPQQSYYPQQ
UniProt P35579, sequence (P35579 whole entry): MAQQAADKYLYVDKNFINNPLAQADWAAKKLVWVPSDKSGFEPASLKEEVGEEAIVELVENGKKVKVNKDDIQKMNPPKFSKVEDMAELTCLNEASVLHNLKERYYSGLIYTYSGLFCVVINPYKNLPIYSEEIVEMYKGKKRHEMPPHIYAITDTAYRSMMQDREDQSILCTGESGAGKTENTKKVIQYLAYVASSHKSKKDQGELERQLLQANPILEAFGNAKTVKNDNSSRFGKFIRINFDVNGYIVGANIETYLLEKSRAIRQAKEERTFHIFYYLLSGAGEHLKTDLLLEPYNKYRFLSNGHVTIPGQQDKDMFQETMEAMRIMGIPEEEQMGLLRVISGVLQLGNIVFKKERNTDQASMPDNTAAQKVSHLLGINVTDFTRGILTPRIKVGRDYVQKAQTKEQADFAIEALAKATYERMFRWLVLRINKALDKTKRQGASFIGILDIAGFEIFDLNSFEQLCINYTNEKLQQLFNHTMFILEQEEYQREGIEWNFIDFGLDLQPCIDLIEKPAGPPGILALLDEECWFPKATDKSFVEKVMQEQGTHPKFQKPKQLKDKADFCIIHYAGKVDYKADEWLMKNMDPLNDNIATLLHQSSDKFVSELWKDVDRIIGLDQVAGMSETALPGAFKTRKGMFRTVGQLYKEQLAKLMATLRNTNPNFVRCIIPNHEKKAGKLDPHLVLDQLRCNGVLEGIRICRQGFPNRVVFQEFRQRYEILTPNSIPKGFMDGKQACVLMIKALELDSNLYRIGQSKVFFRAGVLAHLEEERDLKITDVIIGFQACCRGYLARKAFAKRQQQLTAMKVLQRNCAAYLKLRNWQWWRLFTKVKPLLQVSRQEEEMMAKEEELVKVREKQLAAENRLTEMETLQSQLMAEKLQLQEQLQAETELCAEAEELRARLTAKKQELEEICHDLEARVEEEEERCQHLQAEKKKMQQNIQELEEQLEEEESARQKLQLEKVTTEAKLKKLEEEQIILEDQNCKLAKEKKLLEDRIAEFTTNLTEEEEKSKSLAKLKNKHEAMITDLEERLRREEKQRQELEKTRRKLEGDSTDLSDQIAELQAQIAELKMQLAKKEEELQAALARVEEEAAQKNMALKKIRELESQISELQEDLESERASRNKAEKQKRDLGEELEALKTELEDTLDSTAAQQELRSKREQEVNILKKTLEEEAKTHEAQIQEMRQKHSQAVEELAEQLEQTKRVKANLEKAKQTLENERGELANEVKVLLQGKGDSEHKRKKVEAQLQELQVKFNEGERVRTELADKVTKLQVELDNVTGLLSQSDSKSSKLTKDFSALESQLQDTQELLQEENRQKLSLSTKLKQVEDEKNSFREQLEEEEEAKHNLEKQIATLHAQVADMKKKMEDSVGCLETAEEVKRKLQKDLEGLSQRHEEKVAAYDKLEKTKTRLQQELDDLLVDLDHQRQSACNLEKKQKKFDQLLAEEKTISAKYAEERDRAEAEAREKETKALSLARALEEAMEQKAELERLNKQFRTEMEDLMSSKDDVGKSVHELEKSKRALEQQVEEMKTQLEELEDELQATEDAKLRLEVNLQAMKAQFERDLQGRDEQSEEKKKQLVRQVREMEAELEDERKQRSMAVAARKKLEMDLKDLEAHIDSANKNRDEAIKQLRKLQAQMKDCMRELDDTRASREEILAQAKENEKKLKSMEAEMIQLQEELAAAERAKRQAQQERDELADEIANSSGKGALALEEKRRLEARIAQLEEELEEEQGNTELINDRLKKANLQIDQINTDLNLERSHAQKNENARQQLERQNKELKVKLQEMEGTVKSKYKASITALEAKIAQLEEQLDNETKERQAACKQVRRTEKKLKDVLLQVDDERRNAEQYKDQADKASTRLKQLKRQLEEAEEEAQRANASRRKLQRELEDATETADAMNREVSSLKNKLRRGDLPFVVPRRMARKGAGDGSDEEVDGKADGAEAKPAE
UniProt Q01813, sequence (Q01813 whole entry): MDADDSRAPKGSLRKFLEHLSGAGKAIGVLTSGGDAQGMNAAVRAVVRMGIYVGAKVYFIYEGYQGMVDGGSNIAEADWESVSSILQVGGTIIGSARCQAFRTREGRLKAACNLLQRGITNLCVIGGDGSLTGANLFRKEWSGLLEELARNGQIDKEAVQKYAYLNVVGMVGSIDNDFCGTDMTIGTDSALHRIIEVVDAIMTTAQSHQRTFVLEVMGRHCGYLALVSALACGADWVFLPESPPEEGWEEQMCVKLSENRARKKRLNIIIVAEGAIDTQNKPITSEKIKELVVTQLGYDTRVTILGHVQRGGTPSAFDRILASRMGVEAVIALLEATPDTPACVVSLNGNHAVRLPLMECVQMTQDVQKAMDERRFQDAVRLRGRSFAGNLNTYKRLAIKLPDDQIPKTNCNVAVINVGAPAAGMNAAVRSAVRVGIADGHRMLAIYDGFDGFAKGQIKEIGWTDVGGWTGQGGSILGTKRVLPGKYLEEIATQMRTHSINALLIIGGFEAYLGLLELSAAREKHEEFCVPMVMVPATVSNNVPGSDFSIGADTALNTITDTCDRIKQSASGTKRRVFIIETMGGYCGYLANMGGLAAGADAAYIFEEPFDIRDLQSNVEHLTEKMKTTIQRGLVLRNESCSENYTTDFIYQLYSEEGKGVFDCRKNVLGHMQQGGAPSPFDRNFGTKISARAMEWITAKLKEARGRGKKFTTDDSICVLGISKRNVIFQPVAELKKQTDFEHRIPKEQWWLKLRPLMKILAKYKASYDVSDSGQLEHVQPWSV
UniProt P26641, sequence (P26641 whole entry): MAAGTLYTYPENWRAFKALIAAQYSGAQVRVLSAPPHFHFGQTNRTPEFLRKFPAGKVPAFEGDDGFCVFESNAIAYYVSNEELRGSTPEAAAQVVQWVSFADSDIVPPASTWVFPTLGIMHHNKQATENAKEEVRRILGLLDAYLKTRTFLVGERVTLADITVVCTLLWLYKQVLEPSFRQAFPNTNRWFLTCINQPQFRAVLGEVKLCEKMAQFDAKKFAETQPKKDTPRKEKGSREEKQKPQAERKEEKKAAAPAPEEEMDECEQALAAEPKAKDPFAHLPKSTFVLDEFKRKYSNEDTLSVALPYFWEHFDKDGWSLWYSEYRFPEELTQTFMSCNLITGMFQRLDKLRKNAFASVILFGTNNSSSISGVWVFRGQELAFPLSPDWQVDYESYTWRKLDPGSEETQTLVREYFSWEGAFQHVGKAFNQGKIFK

Compound in the test: C#CCNC(=O)CCSSCCC(=O)NCCc1ccc(C=O)c(C=O)c1
Description: lysine labeling ratio R10:1 (500 µM / 50 µM probe), SILAC-ABPP in living cells; higher = lower intrinsic lysine reactivity toward the probe, active = 2 or less. To be noted: HeLa; probe concentrations 500 vs 50 µM. The gist of the method: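 An alkyne-tagged lysine probe with a disulfide linker labelled living HeLa cells in PBS at room temperature at either 50 µM or 500 µM, using SILAC light and heavy cells in forward and reverse label swaps. Lysates were mixed, clicked to biotin-azide, trypsin-digested, enriched on neutravidin, DTT-released, alkylated and measured by LC-MS/MS on a TIMS-TOF Pro. Each lysine's R is the filtered median high-probe/low-probe MS1 peptide ratio, combined as the median over forward and reverse replicates, with 20 as the upper limit.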
For “MSN (lysine site: K458) (UniProt P26038)”, the “lysine labeling ratio R10:1” value is 1.55 (active).
As for UniProt P05787 (lysine site: K295), the “lysine labeling ratio R10:1” value was 11.9.
With “IGSF8 (lysine site: K143) (UniProt Q969P0)”, the “lysine labeling ratio R10:1” value was 2.9.
As to “EGFR (lysine site: K212) (UniProt P00533)”, the “lysine labeling ratio R10:1” value was 2.63.
In the case of UniProt P16144 (lysine site: K388), the “lysine labeling ratio R10:1” value is 0.94 (active).
“RPS2 (lysine site: K275) (UniProt P15880)”: the “lysine labeling ratio R10:1” value was 1.57 (active).
Consider “PDCD6IP (lysine site: K640) (UniProt Q8WUM4)”, for which the “lysine labeling ratio R10:1” value is 0.892 (active).
For the target “IL17RA (lysine site: K274) (UniProt Q96F46)”, the “lysine labeling ratio R10:1” value was 0.998 (active).
The result for “SLC25A13 (lysine site: K235) (UniProt Q9UJS0)” reads 2.23; that for “PRDX6 (lysine site: K63) (UniProt P30041)”, 2.85; that for “EEF1G (lysine site: K132) (UniProt P26641)”, 1.81 (active).
Regarding “OSBPL5 (lysine site: K446) (UniProt Q9H0X9)”, the “lysine labeling ratio R10:1” value was 1.7 (active).
Regarding “RAB2A (lysine site: K131) (UniProt P61019)”, the “lysine labeling ratio R10:1” value was 1.7 (active).
As for “UGDH (lysine site: K173) (UniProt O60701)”, the figure is 1.43 (active); as for “PRDX5 (lysine site: K142) (UniProt P30044)”, 1.62 (active).
As to “ITGA2 (lysine site: K261) (UniProt P17301)”, the “lysine labeling ratio R10:1” value is 1.26 (active).
As for UniProt P61160 (lysine site: K381), the “lysine labeling ratio R10:1” value was 2.7.
As for “CKAP4 (lysine site: K405) (UniProt Q07065)”, the “lysine labeling ratio R10:1” value is 1.2 (active).
In the case of “HNRNPM (lysine site: K69) (UniProt P52272)”, the “lysine labeling ratio R10:1” value is 3.38.
As for “ACTN4 (lysine site: K643) (UniProt O43707)”, the figure is 7.08; as for UniProt Q15149 (lysine site: K2396), 2.3.
With “PFKP (lysine site: K688) (UniProt Q01813)”, the “lysine labeling ratio R10:1” value is 1.74 (active).
The result for “PLXNB2 (lysine site: K1121) (UniProt O15031)” reads 0.81 (active); that for “CACYBP (lysine site: K212) (UniProt Q9HB71)”, 1.91 (active); that for “ACTN4 (lysine site: K437) (UniProt O43707)”, 2.2.
UniProt O95980 (lysine site: K747): the “lysine labeling ratio R10:1” value was 1.22 (active).
With “MYH9 (lysine site: K1631) (UniProt P35579)”, the “lysine labeling ratio R10:1” value was 1.9 (active).
For the target “RPL5 (lysine site: K284) (UniProt P46777)”, the “lysine labeling ratio R10:1” value was 1.68 (active).
As for “THRAP3 (lysine site: K711) (UniProt Q9Y2W1)”, the figure is 1.73 (active); as for “LDLR (lysine site: K782) (UniProt P01130)”, 3.22; as for “HSPA8 (lysine site: K319) (UniProt P11142)”, 4.74.
As to “ITGA1 (lysine site: K849) (UniProt P56199)”, the “lysine labeling ratio R10:1” value is 0.921 (active).
As to “CCT2 (lysine site: K154) (UniProt P78371)”, the “lysine labeling ratio R10:1” value is 3.78.
Take “SUB1 (lysine site: K80) (UniProt P53999)”: the “lysine labeling ratio R10:1” value was 1.69 (active).
For the target “ANXA1 (lysine site: K214) (UniProt P04083)”, the “lysine labeling ratio R10:1” value was 6.33.
Take AK2 (lysine site: K28) (UniProt P54819): the “lysine labeling ratio R10:1” value is 10.2.
“CRIM1 (lysine site: K171) (UniProt Q9NZV1)”: the “lysine labeling ratio R10:1” value is 2.01.
As for “PDCD6IP (lysine site: K690) (UniProt Q8WUM4)”, the figure is 2.89; as for “CYB5R3 (lysine site: K42) (UniProt P00387)”, 3.81; as for “CSRP1 (lysine site: K178) (UniProt P21291)”, 0.76 (active).
